Screening data as filed in PubChem.
The list is not random: actives were taken first. Their share in the collection is about 19%.
TDP1 cell noCPT: qHTS for Inhibitors of human tyrosyl-DNA phosphodiesterase 1 (TDP1): qHTS in cells in absence of CPT; DT40 Tdp1-/- hTDP1 cells, no CPT, ATP luminescence, 48 h; Potency, µM (series often up to 46.2 µM), without a hit: at the highest dose activity change, negative = growth inhibition, most hits filed as inhibitors; 420,000 tested, 15% active; note: potency is the fitted concentration of half-maximal effect; % is set by controls: 0 for no effect and ±100 for the full control effect; nearly all actives have a fitted effect of over 55% in size
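Seeded 400 DT40-hTDP1 cells/well (vehicle DMSO, no 20 nM CPT); pinned compounds; ≥48 hr at 37 °C; CellTiter-Glo luminescence as viability measure.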
DT40 TDP1 CPT: growth inhibition of DT40 Tdp1-/-;hTDP1 cells with camptothecin (screen for TDP1 inhibitors). chicken DT40 Tdp1-/-;hTDP1 cells + 20 nM CPT, ATP luminescence, 48 h. Potency, µM (top dose mostly 46.2 µM), inactives show at the top dose activity change, negative = growth inhibition, usual class: inhibitors. 420,000 tested, 12% active. AID 686979; note: potency is the fitted concentration of half-maximal effect; % is set by controls: 0 for no effect and ±100 for the full control effect; nearly all actives have a fitted effect of over 55% in size
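Chicken DT40 Tdp1-/- cells complemented with human TDP1, 400 cells/well, exposed to compounds plus 20 nM camptothecin for at least 48 h at 37 C; viability read as ATP content by CellTiter-Glo luminescence.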
S-ASM inh: human S-ASM enzyme inhibition | P17405 | placental ASM, HMU-PC fluorogenic substrate, 60 min | Potency, µM (doses to about 57.5 µM), without a hit: top-dose activity change, negative = inhibition, hits mostly inhibitors | 340,000 tested, 0.006% active; note: potency is the fitted concentration of half-maximal effect
Target sequence (P17405 47-631 limits assumed): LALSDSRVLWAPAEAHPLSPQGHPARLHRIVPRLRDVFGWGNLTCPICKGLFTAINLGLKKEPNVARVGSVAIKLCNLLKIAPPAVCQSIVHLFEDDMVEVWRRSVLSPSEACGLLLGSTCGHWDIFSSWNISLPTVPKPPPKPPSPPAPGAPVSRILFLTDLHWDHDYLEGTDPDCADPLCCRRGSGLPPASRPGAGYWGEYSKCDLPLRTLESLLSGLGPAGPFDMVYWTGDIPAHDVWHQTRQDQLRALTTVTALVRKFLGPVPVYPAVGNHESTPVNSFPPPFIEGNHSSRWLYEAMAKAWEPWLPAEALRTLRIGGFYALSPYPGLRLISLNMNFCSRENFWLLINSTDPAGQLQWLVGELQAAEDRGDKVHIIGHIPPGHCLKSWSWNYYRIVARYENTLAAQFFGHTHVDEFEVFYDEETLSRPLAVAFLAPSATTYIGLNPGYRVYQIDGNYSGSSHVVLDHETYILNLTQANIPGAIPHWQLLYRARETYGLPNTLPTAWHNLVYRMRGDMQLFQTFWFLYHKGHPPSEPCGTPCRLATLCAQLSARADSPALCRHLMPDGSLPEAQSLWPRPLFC
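qHTS format. ASM enzyme prepared from human placenta hydrolyses the fluorogenic substrate HMU-PC0 (9 uM final) over 60 min at 37 °C after a 10 min compound preincubation.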
HepG2 tox: counter-screen for TGF-b inhibitors: cytotoxicity in HepG2 cells; HepG2 CAGA-GFP viability, ATP luminescence, 18 h; Potency, µM (series often up to 46.1 µM), without a hit: at the top dose activity change, negative = cytotoxicity, usual class: cytotoxic; 410,000 tested, 0.76% active; note: potency is the fitted concentration of half-maximal effect
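CellTiter-Glo luminescence gave cytotoxicity after 18 hours at 37 degrees C. The cells were HepG2 CAGA-GFP in 1% FBS DMEM, stimulated with 500 pg/mL TGF-beta after compound addition. %Activity was normalised to no-cell wells (complete cell-killing) and DMSO (no toxicity), and curves were fitted and classified.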
IL-1B inflam inh: blocks inflammasome-driven IL-1 beta release; THP-1 LPS/ATP IL-1B secretion, AlphaLISA, 16 h; stronger effect = lower value; 360,000 tested, 4.7% active; activity change, % at 57.5 µM; in the data active = activity change below about -50%; inconclusive = mostly about -30% to -49%; note: % is set by controls: 0 for no effect and ±100 for the full control effect
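Secreted IL-1B measured by AlphaLISA bead assay after 16 h compound exposure of THP-1 cells; compounds (final up to 57.5 uM) added 1 h before LPS (250 ng/mL) and ATP (1.25 mM) stimulation; lower signal means less secretion.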
TGFb SMAD3 inh: blocks TGF-b signaling; HepG2 CAGA-GFP TGF-b/SMAD3 reporter, GFP fluorescence, 18 h; TGF-beta stimulated, 500 pg/mL final; Potency, µM (top dose mostly 46.1 µM), without a hit: at the highest dose activity, negative = inhibition, hits mostly inhibitors; 410,000 tested, 1.2% active; note: potency is the fitted concentration of half-maximal effect; % is set by controls: 0 for no effect and ±100 for the full control effect; nearly all actives have a fitted effect of over 65% in size
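Cell-based qHTS in HEPG2 carrying a CAGA-GFP Smad reporter; compounds added before 500 pg/mL final TGF-beta, 18 h incubation at 37 degrees C, GFP fluorescence quantified per cell by imaging cytometry.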
Active calls of the source: *; u = inconclusive; x = no result given. Unless noted, calls come from the whole dose curve; as a rule, active = well fitted curve in the direction sought with a large enough effect; inconclusive = small, poorly fitted or top-dose-only effect, or another doubt; inactive = no such curve, though single readings can be large; an effect the other way counts as inactive or inconclusive.

SMILES	TDP1 cell noCPT	DT40 TDP1 CPT	S-ASM inh	HepG2 tox	IL-1B inflam inh	TGFb SMAD3 inh
Cc1cc(C(=O)N2CCCC(C(=O)c3ccc4ccccc4c3)C2)n(C)n1 (stereo unspecified)	20.6µM*	u	-0.8%	-17.5%	19.0	-12.6%
C=C(C)COc1ccc(-c2nc(N)ncc2Oc2ccccc2OC)c(O)c1	u	u	-17.5%	-103.5%	-61.6*	u
COc1ccc(C=NNC(=O)CCCCC(=O)NN=Cc2ccc(OC)cc2)cc1	u	-12.3%	-0.9%	0.1%	23.5	7.1%
Cc1ccc(-c2nnn(CC(=O)NC(=O)NC3CCCCC3)n2)cc1	u	u	-11.2%	-29.2%	u	u
CCOc1ccccc1NC(=O)CN1C(=O)COc2ccc(S(=O)(=O)N3CCCCC3)cc21	23.1µM*	20.6µM*	x	-3.6%	x	-18.7%
COc1ccc(CCN2CC(C(=O)Nc3cc(F)ccc3F)CC2=O)cc1OC (stereo unspecified)	2.8%	4.8%	-1.6%	0.1%	22.3	16.3%
O=C1CN(C(=O)c2ccc(Cl)c([N+](=O)[O-])c2)c2ccccc2N1	-6.5%	-18.7%	-3.9%	-7.5%	-78.3*	-11.8%
O=C(NCCc1csc(-c2cccnc2)n1)c1cccs1	20.6µM*	u	2.3%	6.3%	-15.0	20.4%
C#CCN(C[C@H]1[C@H](OC(=O)NC2CCCC2)[C@H](OC(=O)NC2CCCC2)C[C@@H](C(=O)OC)[C@H]1C(=O)OC)S(=O)(=O)c1ccc(C)cc1	16.4µM*	13µM*	x	-17.3%	-60.0*	u
CN1CCc2c(sc3nc(SCC(=O)N4CCOCC4)nc(N)c23)C1	18.4µM*	23.1µM*	60.8%	-22.4%	-20.5	11.7%
CC(=O)N1CCN(c2ncnc3sc(-c4ccccc4)cc23)CC1	u	u	-1.7%	-10.5%	-8.4	8.3%
CC(=O)Nc1cc(-c2cccnc2)cn2c(-c3cccc(C(F)(F)F)c3)cnc12	u	18.4µM*	x	-16.6%	-12.2	-24.6%
CN(C)C(/C=C/Nc1ccc(O)cc1)=C(C#N)C#N	-0.7%	0.4%	-2.8%	7.3%	11.2	1.5%
COc1ccccc1CCNC(=O)C(=O)NCCC1CCCCN1S(=O)(=O)c1ccccc1 (stereo unspecified)	16.4µM*	u	0.7%	0.2%	-14.7	-1.6%
Cc1nc2ccc(NC(=O)c3cncc(Br)c3)cc2s1	u	u	-0.5%	10.8%	u	20.5%
COc1ccccc1CNC(=O)C(=O)NCCC1CCCCN1S(=O)(=O)c1ccc(C)cc1 (stereo unspecified)	u	u	x	-23.0%	-1.5	u
COc1ccc(C(=O)NC(=C(Cl)Cl)S(=O)(=O)c2ccc(C)cc2)cc1	u	u	-2.6%	-42.8%	-94.8*	u
COc1cc(OC)c2c(-c3cccc(-c4ccc(O)cc4)c3)cc(=O)oc2c1	16.4µM*	u	u	-19.0%	72.9	u
O=C(/C=C/c1ccccc1Cl)N1CCC(c2nc3ccccc3o2)CC1	20.6µM*	u	x	-14.0%	x	-19.8%
CC(C)c1ccc(CN2CCC2(C)C(=O)Nc2cccc(Oc3ccccc3)c2)cc1 (stereo unspecified)	18.4µM*	u	x	-16.8%	29.1	-2.5%
COc1ccc(Cl)cc1S(=O)(=O)n1c([N+](=O)[O-])cnc1C	-12.1%	-4.5%	-1.1%	0.0%	0.9	0.6%
